Key:
Assay in all cases: log2 ratio of Biotin-Ahx-Ub-VS probe labelling (fragment/DMSO); higher = less target engagement (more negative = stronger competition), active = hit call of the paper (q ≤ 0.05, log2 ratio ≤ -1)
Details in all cases: compound concentration: 200 uM; treatment time: 3 h
USP34 = USP34 (UniProt Q70CQ2)
Summary of the method: (§1)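 Global-median-normalised Spectronaut label-free quantities were compared by unpaired t-test, and values are average log2 ratios of fragment over vehicle. Only proteins with ≥2 unique peptides were used. HEK293T lysate (495 µg per sample) was treated in triplicate with fragment at 200 µM or vehicle for 3 h and then with Biotin-Ahx-Ub-VS at 0.5 µM final for 1 h. Labelled DUBs were then NeutrAvidin-enriched, digested with LysC and trypsin, and run by diaPASEF LC-MS/MS.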

USP36 = target: T1, USP36 (UniProt Q9P275)
T1 sequence (whole entry): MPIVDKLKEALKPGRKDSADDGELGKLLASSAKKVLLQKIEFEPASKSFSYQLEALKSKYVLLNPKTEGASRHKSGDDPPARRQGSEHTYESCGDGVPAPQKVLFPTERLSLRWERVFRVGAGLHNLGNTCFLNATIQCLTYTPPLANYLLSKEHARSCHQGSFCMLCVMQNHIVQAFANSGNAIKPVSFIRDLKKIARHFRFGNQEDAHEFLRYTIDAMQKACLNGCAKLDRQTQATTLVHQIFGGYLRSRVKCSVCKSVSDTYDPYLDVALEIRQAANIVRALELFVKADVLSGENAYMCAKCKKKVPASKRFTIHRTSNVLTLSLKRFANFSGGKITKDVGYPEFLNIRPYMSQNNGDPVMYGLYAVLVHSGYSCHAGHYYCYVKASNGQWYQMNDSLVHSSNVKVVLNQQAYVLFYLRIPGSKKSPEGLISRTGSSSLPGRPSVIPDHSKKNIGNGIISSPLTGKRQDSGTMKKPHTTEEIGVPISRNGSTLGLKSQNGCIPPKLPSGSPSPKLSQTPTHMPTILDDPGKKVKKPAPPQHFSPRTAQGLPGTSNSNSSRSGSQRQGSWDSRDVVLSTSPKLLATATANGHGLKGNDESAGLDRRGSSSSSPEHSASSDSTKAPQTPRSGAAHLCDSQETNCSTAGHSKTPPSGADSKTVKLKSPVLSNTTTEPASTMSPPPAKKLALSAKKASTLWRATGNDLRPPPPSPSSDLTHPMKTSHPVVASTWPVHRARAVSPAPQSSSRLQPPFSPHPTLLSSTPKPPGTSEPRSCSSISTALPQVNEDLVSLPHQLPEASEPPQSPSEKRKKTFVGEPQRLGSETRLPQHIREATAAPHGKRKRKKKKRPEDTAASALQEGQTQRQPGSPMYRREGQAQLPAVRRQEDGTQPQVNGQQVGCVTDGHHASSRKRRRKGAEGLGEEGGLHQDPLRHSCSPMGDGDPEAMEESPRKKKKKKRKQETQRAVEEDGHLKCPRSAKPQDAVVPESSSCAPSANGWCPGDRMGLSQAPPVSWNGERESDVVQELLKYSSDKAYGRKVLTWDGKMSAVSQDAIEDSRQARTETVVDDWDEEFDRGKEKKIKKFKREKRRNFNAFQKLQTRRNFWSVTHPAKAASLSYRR
Summary of the method: as §1

USP38 = target: T2, USP38 (UniProt Q8NB14)
T2 sequence (whole entry): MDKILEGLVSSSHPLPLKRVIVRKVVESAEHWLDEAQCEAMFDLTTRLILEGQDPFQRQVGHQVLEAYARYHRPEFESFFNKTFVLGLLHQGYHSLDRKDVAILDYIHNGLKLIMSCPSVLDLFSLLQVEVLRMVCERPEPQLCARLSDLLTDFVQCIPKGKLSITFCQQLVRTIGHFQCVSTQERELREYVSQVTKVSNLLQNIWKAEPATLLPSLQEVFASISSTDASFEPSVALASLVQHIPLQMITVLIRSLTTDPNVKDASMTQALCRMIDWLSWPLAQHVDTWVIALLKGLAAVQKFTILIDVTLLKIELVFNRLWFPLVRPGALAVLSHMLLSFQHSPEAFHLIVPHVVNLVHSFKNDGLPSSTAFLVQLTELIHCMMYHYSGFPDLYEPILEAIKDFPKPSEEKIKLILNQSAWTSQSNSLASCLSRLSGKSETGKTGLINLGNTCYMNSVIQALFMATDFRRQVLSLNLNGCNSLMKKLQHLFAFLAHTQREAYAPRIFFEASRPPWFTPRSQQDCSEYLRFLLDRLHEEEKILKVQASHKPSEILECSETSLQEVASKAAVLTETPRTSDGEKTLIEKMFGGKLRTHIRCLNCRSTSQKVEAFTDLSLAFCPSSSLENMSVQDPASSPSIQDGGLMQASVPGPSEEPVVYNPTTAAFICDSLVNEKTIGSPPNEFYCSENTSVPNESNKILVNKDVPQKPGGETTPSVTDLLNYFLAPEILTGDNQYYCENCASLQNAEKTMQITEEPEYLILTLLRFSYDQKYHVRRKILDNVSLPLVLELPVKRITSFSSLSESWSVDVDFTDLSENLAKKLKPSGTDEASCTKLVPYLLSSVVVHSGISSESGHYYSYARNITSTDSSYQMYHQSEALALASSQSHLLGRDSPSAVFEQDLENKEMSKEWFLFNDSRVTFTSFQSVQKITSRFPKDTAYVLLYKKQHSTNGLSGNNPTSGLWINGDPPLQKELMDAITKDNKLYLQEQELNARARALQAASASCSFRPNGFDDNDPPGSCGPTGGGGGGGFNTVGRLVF
Summary of the method: as §1

USP39 = target: T3, USP39 (UniProt Q53GS9)
T3 sequence (whole entry): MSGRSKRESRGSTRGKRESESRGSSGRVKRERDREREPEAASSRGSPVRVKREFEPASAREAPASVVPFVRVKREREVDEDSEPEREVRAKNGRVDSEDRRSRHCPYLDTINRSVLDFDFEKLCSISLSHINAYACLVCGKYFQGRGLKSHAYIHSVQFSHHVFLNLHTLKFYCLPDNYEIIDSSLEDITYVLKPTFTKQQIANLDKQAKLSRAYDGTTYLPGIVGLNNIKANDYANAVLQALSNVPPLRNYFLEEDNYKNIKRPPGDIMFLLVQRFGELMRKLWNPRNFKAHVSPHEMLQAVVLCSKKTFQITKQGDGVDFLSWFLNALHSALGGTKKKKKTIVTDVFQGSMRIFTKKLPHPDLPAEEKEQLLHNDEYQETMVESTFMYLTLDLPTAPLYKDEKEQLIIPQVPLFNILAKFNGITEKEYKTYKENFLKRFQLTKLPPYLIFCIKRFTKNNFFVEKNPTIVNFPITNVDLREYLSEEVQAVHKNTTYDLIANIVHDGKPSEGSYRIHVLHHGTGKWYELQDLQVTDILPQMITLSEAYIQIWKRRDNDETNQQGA
Summary of the method: as §1

USP4 = target: T4, USP4 (UniProt Q13107)
T4 sequence (whole entry): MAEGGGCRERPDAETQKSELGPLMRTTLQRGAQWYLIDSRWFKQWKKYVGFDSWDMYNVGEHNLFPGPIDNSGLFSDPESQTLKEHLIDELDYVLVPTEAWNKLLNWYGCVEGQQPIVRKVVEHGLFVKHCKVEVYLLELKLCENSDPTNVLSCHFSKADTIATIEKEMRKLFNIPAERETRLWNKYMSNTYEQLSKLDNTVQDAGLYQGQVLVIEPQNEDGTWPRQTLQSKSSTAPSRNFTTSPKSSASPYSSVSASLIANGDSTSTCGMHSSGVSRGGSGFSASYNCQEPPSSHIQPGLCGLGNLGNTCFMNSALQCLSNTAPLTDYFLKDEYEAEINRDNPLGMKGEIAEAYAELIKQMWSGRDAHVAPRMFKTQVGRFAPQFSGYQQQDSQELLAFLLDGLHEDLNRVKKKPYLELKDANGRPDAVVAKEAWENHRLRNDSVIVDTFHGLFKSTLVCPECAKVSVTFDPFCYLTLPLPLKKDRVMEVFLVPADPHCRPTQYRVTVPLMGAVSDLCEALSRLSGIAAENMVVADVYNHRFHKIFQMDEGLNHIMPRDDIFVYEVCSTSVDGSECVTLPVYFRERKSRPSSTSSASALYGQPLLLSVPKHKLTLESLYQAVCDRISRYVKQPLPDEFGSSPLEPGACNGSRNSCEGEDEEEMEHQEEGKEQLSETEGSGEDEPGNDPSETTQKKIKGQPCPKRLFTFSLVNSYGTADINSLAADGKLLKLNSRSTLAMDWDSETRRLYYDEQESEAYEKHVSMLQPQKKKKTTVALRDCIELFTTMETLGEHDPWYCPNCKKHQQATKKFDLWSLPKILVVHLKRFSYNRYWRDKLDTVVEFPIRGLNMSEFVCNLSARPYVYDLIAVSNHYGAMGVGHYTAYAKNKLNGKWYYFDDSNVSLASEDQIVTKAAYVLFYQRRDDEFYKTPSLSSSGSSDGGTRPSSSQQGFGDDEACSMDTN
Summary of the method: as §1

Measured: log2 ratio of Biotin-Ahx-Ub-VS probe labelling

USP34, sequence (Q70CQ2 whole entry, the tested form may be a part): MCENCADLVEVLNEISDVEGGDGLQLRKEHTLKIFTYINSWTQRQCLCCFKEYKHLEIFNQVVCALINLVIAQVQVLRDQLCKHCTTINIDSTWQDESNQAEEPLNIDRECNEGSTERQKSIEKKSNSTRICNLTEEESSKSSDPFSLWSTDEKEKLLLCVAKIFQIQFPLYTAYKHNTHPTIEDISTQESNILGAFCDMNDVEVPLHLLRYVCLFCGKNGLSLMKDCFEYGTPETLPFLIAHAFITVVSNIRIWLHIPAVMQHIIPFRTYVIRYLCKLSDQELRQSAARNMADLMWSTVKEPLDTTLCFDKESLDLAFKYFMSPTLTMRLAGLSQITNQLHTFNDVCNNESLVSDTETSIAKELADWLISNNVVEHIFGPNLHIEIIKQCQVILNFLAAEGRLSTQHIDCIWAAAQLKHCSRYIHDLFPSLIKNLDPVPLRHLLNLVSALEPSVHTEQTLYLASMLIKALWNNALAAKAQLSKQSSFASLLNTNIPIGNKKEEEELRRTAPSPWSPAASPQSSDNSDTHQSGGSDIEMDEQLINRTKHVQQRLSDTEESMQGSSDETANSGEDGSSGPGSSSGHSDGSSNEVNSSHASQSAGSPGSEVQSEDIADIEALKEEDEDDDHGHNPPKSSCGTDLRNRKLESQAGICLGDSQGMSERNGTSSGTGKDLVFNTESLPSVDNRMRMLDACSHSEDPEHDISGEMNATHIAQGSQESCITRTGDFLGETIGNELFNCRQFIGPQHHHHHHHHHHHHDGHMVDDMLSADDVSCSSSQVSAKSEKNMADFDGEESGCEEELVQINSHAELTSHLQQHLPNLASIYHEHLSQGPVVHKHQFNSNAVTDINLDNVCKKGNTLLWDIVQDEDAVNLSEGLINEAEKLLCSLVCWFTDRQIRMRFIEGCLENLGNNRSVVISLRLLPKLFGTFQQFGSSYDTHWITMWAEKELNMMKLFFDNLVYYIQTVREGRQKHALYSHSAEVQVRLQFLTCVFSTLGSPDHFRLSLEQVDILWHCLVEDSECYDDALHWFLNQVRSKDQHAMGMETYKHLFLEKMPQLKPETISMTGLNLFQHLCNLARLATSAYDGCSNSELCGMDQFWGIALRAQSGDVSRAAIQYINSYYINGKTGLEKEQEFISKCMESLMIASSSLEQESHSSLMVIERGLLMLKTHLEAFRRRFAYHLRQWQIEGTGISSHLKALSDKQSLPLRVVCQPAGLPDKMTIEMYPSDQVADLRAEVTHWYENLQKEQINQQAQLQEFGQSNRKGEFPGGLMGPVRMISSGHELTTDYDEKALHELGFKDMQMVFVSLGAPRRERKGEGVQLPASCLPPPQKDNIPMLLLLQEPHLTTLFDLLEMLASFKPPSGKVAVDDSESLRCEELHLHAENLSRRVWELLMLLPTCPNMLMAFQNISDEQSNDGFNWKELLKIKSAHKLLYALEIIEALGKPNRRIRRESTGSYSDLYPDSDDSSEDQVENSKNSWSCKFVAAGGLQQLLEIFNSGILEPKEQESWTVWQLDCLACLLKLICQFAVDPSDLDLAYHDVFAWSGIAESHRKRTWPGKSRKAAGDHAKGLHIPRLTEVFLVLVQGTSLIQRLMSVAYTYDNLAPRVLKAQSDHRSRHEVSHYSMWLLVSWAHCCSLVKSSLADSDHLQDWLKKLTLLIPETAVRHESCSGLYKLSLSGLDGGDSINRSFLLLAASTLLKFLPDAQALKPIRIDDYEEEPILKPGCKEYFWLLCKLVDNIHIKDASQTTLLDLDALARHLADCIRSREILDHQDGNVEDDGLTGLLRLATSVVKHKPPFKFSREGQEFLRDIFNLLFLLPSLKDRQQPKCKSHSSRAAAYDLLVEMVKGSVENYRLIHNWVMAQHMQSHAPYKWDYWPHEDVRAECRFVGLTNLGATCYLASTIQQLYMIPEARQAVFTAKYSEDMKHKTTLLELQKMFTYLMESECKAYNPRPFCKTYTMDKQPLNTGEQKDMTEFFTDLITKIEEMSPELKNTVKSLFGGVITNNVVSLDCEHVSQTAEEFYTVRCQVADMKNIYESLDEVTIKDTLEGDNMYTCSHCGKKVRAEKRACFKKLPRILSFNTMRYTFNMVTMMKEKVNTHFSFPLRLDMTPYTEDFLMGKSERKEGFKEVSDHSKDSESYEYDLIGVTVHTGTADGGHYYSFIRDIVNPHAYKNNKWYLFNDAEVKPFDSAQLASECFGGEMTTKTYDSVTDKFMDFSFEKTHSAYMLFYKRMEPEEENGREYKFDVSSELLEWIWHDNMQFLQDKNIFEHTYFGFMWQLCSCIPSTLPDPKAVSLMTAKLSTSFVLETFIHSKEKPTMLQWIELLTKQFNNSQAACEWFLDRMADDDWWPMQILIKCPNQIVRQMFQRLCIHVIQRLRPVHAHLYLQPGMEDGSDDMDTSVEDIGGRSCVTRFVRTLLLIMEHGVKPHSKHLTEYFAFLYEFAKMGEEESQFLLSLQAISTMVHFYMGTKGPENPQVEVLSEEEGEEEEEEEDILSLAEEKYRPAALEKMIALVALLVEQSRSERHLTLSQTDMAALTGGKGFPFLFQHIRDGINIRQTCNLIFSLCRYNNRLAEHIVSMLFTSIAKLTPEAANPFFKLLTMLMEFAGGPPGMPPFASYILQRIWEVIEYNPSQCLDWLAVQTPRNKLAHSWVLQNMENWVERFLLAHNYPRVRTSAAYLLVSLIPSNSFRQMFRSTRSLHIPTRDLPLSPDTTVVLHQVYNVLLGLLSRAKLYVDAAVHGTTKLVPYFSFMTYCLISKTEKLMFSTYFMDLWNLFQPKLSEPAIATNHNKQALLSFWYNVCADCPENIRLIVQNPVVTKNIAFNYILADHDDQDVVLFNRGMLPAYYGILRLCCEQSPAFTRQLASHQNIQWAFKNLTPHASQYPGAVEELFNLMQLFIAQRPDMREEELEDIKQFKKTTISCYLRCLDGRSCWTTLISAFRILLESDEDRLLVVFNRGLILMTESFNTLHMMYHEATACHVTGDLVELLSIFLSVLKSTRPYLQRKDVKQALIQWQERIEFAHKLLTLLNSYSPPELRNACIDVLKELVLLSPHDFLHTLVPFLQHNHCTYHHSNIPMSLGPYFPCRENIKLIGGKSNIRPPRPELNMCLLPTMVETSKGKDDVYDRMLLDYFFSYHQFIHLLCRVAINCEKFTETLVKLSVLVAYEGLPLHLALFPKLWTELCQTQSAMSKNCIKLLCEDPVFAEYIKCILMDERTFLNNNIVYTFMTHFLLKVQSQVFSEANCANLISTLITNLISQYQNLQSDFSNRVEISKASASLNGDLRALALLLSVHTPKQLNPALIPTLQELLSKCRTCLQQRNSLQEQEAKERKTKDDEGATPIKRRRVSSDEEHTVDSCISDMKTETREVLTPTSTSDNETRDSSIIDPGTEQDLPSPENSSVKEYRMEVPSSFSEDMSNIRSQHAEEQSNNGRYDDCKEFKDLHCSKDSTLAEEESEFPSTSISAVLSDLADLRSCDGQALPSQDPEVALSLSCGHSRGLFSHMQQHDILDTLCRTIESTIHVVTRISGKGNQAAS

CN(C(=O)CCl)c1nc2ccccc2s1
inactive: USP34 -0.279 | USP36 -0.0441 | USP38 -0.124 | USP39 0.31 | USP4 0.161
